Screening results deposited in PubChem BioAssay by National Center for Advancing Translational Sciences (NCATS).
SMN2 splice up – increases expression of the SMN2 splice variant | Potency, µM (highest dose often 46.1 µM), for the others: at the top dose activity change, positive = activation, most hits filed as activators | 210,000 compounds, 2.8% hits | HEK293 SMN2-luciferase splicing reporter, luminescence, 30-36 h | AID 1458; also: % of control where 0% means no effect; nearly all actives have a fitted effect of over 55% in size
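qHTS luciferase splicing reporter: luminescence rises when SMN2 exon 7 is included in transfected HEK293 cells. Compound exposure lasted 30-36 h at 37C, with 4.5 mM final sodium butyrate as control, followed by a ONE-Glo read.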
Rab9 promoter act – activates the Rab9 promoter; Potency, µM (highest dose often 9.22 µM), for inactives: top-dose activation, negative = inhibition, actives largely listed as activators; Huh7 Rab9 promoter-luciferase reporter, luminescence, 24 h; 320,000 compounds, 2.8% hits; AID 485297; also: % of control where 0% means no effect; nearly all actives have a fitted effect of over 60% in size
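Luciferase signal after 10 min detection reagent at ambient indicates Rab9 promoter upregulation; stably transfected Huh7 cells were treated 24 h with compound in DMSO at 37 °C, 5% CO2.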
FLuc modulator – firefly luciferase modulation, counter-screen for miR-21 project; P08659; purified FLuc, Km substrates, luminescence inhibition; Potency, µM (top dose mostly 57.5 µM), for the others: top-dose activity change, negative = inhibition, hits mostly inhibitors; 360,000 compounds, 6.9% hits;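 also: plate controls were vehicle for no effect and reference inhibitor for full effect; nearly all actives have a fitted effect of over 55% in size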
Target sequence (P08659 whole entry, looked up): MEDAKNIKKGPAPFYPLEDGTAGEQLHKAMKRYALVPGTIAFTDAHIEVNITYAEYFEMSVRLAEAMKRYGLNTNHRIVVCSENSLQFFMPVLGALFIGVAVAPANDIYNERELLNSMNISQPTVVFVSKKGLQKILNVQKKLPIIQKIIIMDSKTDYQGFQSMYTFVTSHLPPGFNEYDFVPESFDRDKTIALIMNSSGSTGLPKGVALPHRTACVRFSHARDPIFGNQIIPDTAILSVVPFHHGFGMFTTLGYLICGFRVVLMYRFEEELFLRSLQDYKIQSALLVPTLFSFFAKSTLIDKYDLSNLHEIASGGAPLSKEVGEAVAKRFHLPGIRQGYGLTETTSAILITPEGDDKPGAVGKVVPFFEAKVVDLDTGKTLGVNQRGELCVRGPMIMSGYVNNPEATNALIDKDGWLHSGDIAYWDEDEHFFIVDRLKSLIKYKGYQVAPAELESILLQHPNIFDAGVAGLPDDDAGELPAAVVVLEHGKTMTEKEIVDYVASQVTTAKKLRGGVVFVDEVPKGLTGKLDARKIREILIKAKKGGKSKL
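Purified P. pyralis luciferase (10nM final) with 10uM D-luciferin and 10uM ATP (Km levels) in 50mM Tris acetate pH 7.5, 10mM Mg acetate, 0.01% Tween-20, 0.05% BSA; qHTS 6-point titration, ~60 µM downward; luminescence read.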
ELG1 genotoxic – inducers of genotoxicity in HEK293T ELG1-luciferase cells. AID 504466. Potency, µM (highest dose often 46 µM), without a hit: top-dose activity change, positive = activation, hits mostly activators. 330,000 compounds, 1.3% hits. HEK293T ELG1-luciferase reporter, luminescence, 16 h; also: % of control where 0% means no effect; nearly all actives have a fitted effect of over 60% in size
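Cells (2,000/well) expressing the ELG1-luciferase fusion are dosed by pin tool and kept 16 hr at 37 °C, 5% CO2. Signal comes from ONE-Glo luciferase reagent after 30 min at room temperature.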
NPC1 promoter act – activators of NPC1 promoter; Huh7 NPC1 promoter luciferase reporter, 24 h; 320,000 compounds, 2.4% hits; Potency, µM (doses to about 9.22 µM), for inactives: at the highest dose activation, most hits filed as activators; also: % of control where 0% means no effect; nearly all actives have a fitted effect of over 60% in size
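Luciferase expression driven by the NPC1 promoter was measured in stably transfected Huh7 cells after a 24 h compound incubation, using a luciferase reagent and a luminescence read.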
Numbers without * were called inactive; ? = inconclusive; nt = no result given; [ ] = dose if it differs, or a comment. In the library only some 7.4% were active in any assay of this set; here they are far more common. Calls follow the shape of the dose curve; as a rule, active = well fitted curve in the direction sought with a large enough effect; inconclusive = small, poorly fitted or top-dose-only effect, or another doubt; inactive = no such curve, though single readings can be large; an effect the other way counts as inactive or inconclusive. Potency is read from the fitted curve at half-maximal effect.

SMILES	SMN2 splice up	Rab9 promoter act	FLuc modulator	ELG1 genotoxic	NPC1 promoter act
O=C(Nc1ccc(N2CCCCC2)c(Cl)c1)c1ccc2c(c1)OCCO2	-61.0%	28.2%	5.36µM*	?	24.5%
Cc1ccccc1-c1nc2cc(NC(=O)Cc3ccc(Cl)cc3)ccc2o1	-3.6%	nt	-10.2%	nt	nt
Cc1cccc(C)c1NC(=O)CNC(=O)c1ccc2nc[nH]c2c1	nt	2.7%	3.3%	0.1%	-1.8%
O=C(CSc1nnc(NC(=O)c2ccc(F)cc2)s1)NC1CC1	nt	?	5.36µM*	?	2.51µM*
CC(=O)Oc1ccc(-c2nc3cc(Cl)ccc3c(=O)o2)cc1	nt	6.3%	-11.5%	-3.3%	-4.1%
COc1ccc(-c2cnnc(N/N=C/c3ccc(O)cc3)n2)cc1	26.8%	18.3%	1.69µM*	?	0.3%
COc1cccc(C2CC(=O)Nc3c2c(=O)n(C)c2nc4ccccc4n32)c1OC (stereo not given)	2.2%	nt	?	nt	nt
O=C(O)c1ccccc1NC(=O)C1CCCO1 (stereo not given)	-0.7%	nt	-2.0%	nt	nt
Cc1cc(-c2nnc(SCc3ccccn3)o2)no1	5.3%	28.1%	-11.9%	11.1%	25.9%
CCN(C(=O)CCS(=O)(=O)c1cc2[nH]c(=O)c(=O)[nH]c2cc1C)c1ccccc1	nt	nt	-6.6%	nt	nt
Cc1cc(-c2ccc(S(=O)(=O)N3CCN(c4ccc(Cl)cc4)CC3)s2)on1	nt	nt	2.4%	nt	nt
COc1ccc2c(c1)c1c(c(=O)n(Cc3ccccc3)c(=O)n1Cc1ccc(C)cc1)n2C	nt	nt	-4.7%	nt	nt
COc1ccc(CCc2nnc(CCC(=O)NCc3cc(C(C)C)no3)o2)cc1	?	?	16.9µM*	?	26.9%
N/C(=N\OC(=O)C12CC3CC(CC(C3)C1)C2)c1ccncc1	nt	-0.6%	19µM*	8.4%	-2.6%
COc1ccc(NC(=O)c2ccccc2NC(=O)CSc2ccccc2)cc1	nt	?	-4.7%	17.2%	?
COc1cc(NC(=O)O[C@@H]2C(=O)c3cc(Br)ccc3O[C@H]2c2ccc3c(c2)OCO3)cc(OC)c1OC	1.0%	nt	nt	nt	nt
COc1ccccc1C(=O)Nc1ccc2c(c1)nc1n2CCSC1	22.4µM*	1.78µM*	3.01µM*	?	?
O=C(CN1C(=O)/C(=C/c2cccc(Br)c2)SC1=S)NCCCN1CCOCC1	nt	6.5%	21.3µM*	-2.6%	5.2%
Cc1ccc(NC(=S)N2CCCC2)cc1	25.0%	28.8%	?	10.9%	21.8%
Cc1cc(C)nc(N/N=C/c2ccccc2OCc2ccc(Br)cc2)n1	12.6µM*	15.3%	?	-5.3%	14.2%
COc1ccc(OCc2cc(C(=O)NC(C)c3cnn(C)c3)no2)c(Cl)c1 (stereo not given)	nt	?	13.5µM*	?	?
CCCSc1nc2c(cnn2-c2ccccc2)c(=O)n1N	nt	0.794µM*	5.36µM*	?	4.47µM*
Cc1[nH]c2ccccc2c1/C=N/Nc1nc2ccccc2[nH]1	nt	18.3%	4.26µM*	?	?
COc1ccc(-c2csc(N3CCC(c4ccccc4)C3)n2)cc1 (stereo not given)	-23.5%	?	4.26µM*	11.8%	?
O=C(c1cccc(F)c1)N1CCC2(CCN(Cc3cc(C(F)(F)F)cc(C(F)(F)F)c3)CC2)CC1	-15.8%	nt	nt	nt	nt
SMILES	SMN2 splice up	Rab9 promoter act	FLuc modulator	ELG1 genotoxic	NPC1 promoter act
CCN(CC)c1ccc(/C=N/n2c(=S)[nH]nc(C)c2=O)cc1	nt	10.8%	15.1µM*	-1.0%	10.9%
COc1ccc(N/C=C\C(=O)c2ccc3ccccc3c2)cc1	nt	2.82µM*	?	16.8%	2µM*
Cc1cccc2cc(CN(CCCO)C(=O)Nc3cccc(Cl)c3)c(=O)[nH]c12	-15.7%	-8.6%	21.3µM*	-5.7%	-2.6%
C=CCN1C(=O)/C(=C2\SC(N3CCOCC3)=NC2=O)c2cc(Br)ccc21	10.8%	-3.1%	-14.3%	-5.9%	-0.6%
O=C(Nc1ccc(N2CCCC2)c(Cl)c1)c1ccc(Br)o1	11.2µM*	2.82µM*	5.36µM*	?	3.55µM*
OCCSCc1ccccc1	-9.2%[9.22 µM]	nt	nt	nt	nt
CNC(=O)c1sc2nc(-c3ccc(OC)cc3)cn2c1C	nt	0.891µM*	3.38µM*	2.06µM*	1.58µM*
CCc1ccc(/C=C/C(=O)C2C(=O)c3ccccc3C2=O)cc1	?	?	0.426µM*	0.8%	?
COc1ccc(-n2nc([N+](=O)[O-])c(=NCCc3ccc(C)cc3)n2O)cc1	nt	?	-6.1%	-1.0%	?
Brc1ccc(-c2cn3ccccc3n2)cc1	nt	0.398µM*	0.757µM*	?	0.708µM*
Cc1cc(C)c2nc3c(c([C@H](O)C4CCCCN4)c2c1)CC/C3=C/c1ccc(Cl)cc1 (stereo not given in full)	10.0%[9.22 µM]	nt	nt	nt	nt
CCOC(=O)c1ccc(NC(=O)CCn2nnc3ccccc32)cc1	9.6%	3.2%	-0.3%	6.2%	-0.9%
O=C(Nc1nnc(Cc2ccc(Cl)cc2)s1)c1cccs1	15.3%	20.4%	-0.9%	21.3%	17.1%
COc1ccc2oc(C(=O)OCC(=O)Nc3cccc(S(=O)(=O)N4CCOCC4)c3)c(C)c2c1	nt	0.4%	?	1.0%	0.4%
CCO[Si](CCCN)(OCC)OCC	4.0%	nt	nt	nt	nt
C=CCNC(=O)c1cc(-c2ccc3c(c2)OCO3)on1	nt	0.562µM*	2.13µM*	?	0.447µM*
O=C(C1CCN(S(=O)(=O)c2cccs2)CC1)N1CCCCC1	nt	?	4.26µM*	?	3.55µM*
CCC(C)NC(=O)CN1C(=O)c2cccnc2Oc2ccc(C)cc21 (stereo not given)	nt	nt	-0.8%	nt	nt
CCn1nnc(NC(=O)c2cccc(-c3cc4ccccc4oc3=O)c2)n1	12.6µM*	2.51µM*	15.1µM*	?	?
Cc1ccc(N(CC(=O)Nc2cccc(Cl)c2C)S(=O)(=O)c2c(C)noc2C)cc1	4.3%	nt	0.8%	nt	nt
